# Bioassay records as filed in PubChem.
# An excerpt weighted towards active compounds, which were near 2.8% of everything screened.
# HTRA1 inhibitor = HTRA1 serine protease inhibitors, primary screen, biochemical, fluorescence polarization, HTS; recombinant HTRA1, FP-rhodamine activity-based probe; inhibition, % at 5.96 µM; hit rate 0.5% among 340,000; in the data active = inhibition above about 36%;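 also: 0% = enzyme with DMSO and 100% = wells lacking enzyme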
# PAFAH2 FP inh = PAFAH2 enzyme inhibitors, primary screen, biochemical, fluorescence polarization, human; Platelet-activating factor acetylhydrolase 2, cytoplasmic (Homo sapiens), Q99487; recombinant PAFAH2, FP-rhodamine activity probe; inhibition, % at 3.39 µM; hit rate 0.99% among 340,000;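 active = inhibition above the mean over all tested compounds plus 3 SD, cut at about 30% in these data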;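 also: inhibitors block probe labeling of enzyme so polarization drops; 0% = enzyme with DMSO and 100% = wells lacking PAFAH2 protein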
# PAFAH1B2 inh = PAFAH1B2 enzyme inhibitors, primary screen, biochemical, fluorescence polarization, human | Platelet-activating factor acetylhydrolase IB subunit alpha2 (Homo sapiens), P68402 | inhibition, % at 3.39 µM | hit rate 1.2% among 340,000 | recombinant PAFAH1B2, FP-rhodamine activity probe;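 active = inhibition above the mean of all tested compounds plus 3 SD, cut at about 24% in these data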;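 also: 0% = enzyme with DMSO and 100% = wells lacking PAFAH1B2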
# PAFAH1B3 FP inh = PAFAH1B3 enzyme inhibitors, primary screen, biochemical, fluorescence polarization, human; recombinant PAFAH1B3, FP-rhodamine probe; inhibition, % at 3.39 µM; hit rate 0.28% among 340,000; AID 492972, 2010;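 active = inhibition above the screen-wide average of all tested compounds plus 3 SD, cut at about 25% in these data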;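 also: 0% = enzyme with DMSO only and 100% = wells lacking PAFAH1B3 protein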
# DAGLB inhibitor = DAGLB lipase inhibitors, primary screen, biochemical, fluorescence, HTS. Diacylglycerol lipase-beta (Homo sapiens), Q8NCG7. HEK293T DAGLB membrane lysate, EnzChek fluorogenic substrate. inhibition, % at 5.17 µM. hit rate 0.059% among 340,000. AID 504411, 2011; in the data active = inhibition above about 34%;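 also: 0% = enzyme with vehicle and 100% = wells lacking enzyme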
# pPAFAH FP inh = pPAFAH enzyme inhibitors, primary screen, biochemical, fluorescence polarization, human | hit rate 1.5% among 330,000 | recombinant pPAFAH, FP-rhodamine probe fluorescence polarization | inhibition, % at 3.39 µM | AID 463082, 2010 | Platelet-activating factor acetylhydrolase (Homo sapiens), Q13093;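 active = inhibition above the mean inhibition across the screen plus 3 SD, cut at about 25% in these data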;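 also: inhibitors block binding of the rhodamine activity-based probe so polarization drops; 0% = enzyme with DMSO and 100% = wells lacking pPAFAH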
# Target sequence (Q13093 whole entry, looked up): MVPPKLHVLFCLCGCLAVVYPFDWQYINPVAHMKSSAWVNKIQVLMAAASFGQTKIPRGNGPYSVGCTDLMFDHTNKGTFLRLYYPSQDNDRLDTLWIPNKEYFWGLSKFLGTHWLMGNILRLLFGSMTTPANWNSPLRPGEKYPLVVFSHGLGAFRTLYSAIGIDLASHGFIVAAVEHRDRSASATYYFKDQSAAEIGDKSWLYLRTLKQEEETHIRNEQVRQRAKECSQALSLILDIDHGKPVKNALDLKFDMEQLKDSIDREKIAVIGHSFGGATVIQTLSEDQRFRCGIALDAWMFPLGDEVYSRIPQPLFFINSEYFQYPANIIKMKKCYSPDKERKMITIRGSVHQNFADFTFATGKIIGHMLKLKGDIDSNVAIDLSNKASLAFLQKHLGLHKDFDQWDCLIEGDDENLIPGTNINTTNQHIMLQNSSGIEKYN
# The depositor's hits bear a star; . = no result shown.
SMILES,HTRA1 inhibitor,PAFAH2 FP inh,PAFAH1B2 inh,PAFAH1B3 FP inh,DAGLB inhibitor,pPAFAH FP inh
COc1ccccc1OCC(=O)Nc1sc2c(c1C(N)=O)CCC2,0,5,-2,2,-2,10
Cc1ccc2cc(CCNS(=O)(=O)c3ccc(Br)cc3)c(=O)[nH]c2c1C,-8,4,30*,-6,0,4
CCc1cc(C(=O)c2ccc(OC)cc2)c(N)s1,.,.,.,.,.,7
CCn1c(SCC(=O)Nc2oc(-c3ccccc3)c(-c3ccccc3)c2C#N)nnc1-c1ccco1,-41,11,25*,9,-2,21
O=C1OC[C@@H]2CCCN2C(=O)[C@@H](CC(=O)N(CCO)Cc2ccccc2)C/C=C\C[C@H]1Cc1ccc(F)cc1,-1,12,34*,5,-3,9
Cc1ccccc1CNC(=O)c1ccccc1SCC(=O)NCc1ccco1,-1,-3,3,-2,3,.
COc1cccc(/C=C/C(=O)OCC(=O)Nc2ccc3c(c2)OCCO3)c1,-1,.,.,.,-1,.
Cc1cccc(NC(=O)C2CCN(S(=O)(=O)c3ccc4ccccc4c3)CC2)n1,-10,3,2,2,-2,1
Cc1ccc(S(=O)(=O)Nc2ccc3c(c2)C(=O)N([C@H](C)CO)C[C@H](C)[C@@H](CN(C)C(=O)Nc2ccc(C(F)(F)F)cc2)O3)cc1,-44,7,8,4,1,25*
CCN1CCN(CCNC(=O)c2ccc(/C=C3\Sc4ccccc4N(Cc4ccccc4F)C3=O)cc2)CC1,-14,0,2,5,7,25*
CCOc1ccc(N(CC)C(=O)COc2cc(=O)n(C)c3ccccc23)cc1,-2,1,8,2,2,28*
Cc1cc(SCC#N)n2nc(C)c(-c3ccccc3)c2n1,-5,9,-1,3,0,32*
CC1(OC(=O)c2ccc(Cl)nc2)C(=O)C=C2C=C(C3CC3)OC=C2C1=O (stereo not drawn),.,.,.,.,.,44*
O=C1NN(c2ccccc2)C(=O)/C1=C/c1ccc(Sc2ccc(Cl)cc2)o1,7,13,29*,5,7,23
COc1cc(NC(=O)C2CCCN(S(=O)(=O)c3ccc4c(c3)CCCN4C(C)=O)C2)cc(OC)c1 (stereo not drawn),-13,1,-1,5,-3,30*
COc1ccc2nc(NC(=O)CN3C(=O)NC4(CCCCC4)C3=O)sc2c1,-6,-4,-3,2,-2,-1
CSc1nc2c(c(=O)n1Cc1ccccc1)SC(C)C2 (stereo not drawn),-12,4,-2,8,-1,-2
CCN(CC)c1ccc(C(=O)OCC(=O)NC(C)(C)C)cc1,-1,81*,7,4,-3,34*
Cc1cc2cc(CNC(=O)C3CCCC3)ccc2n1C,12,-4,0,-2,3,2
O=C(N/N=C\c1ccccn1)c1cccc(C(=O)N/N=C\c2ccccn2)n1,-2,-43,42*,53*,2,7
O=C(NCc1ccccc1)c1ccc2c(=O)n(CC3CCCO3)c(=S)[nH]c2c1 (stereo not drawn),-8,-6,6,13,5,0
CCOC(=O)c1cc(-c2ccc(OC)cc2)n(CCC(=O)NC2CCN(Cc3ccccc3)CC2)c1C,-13,-7,-1,4,3,16
CCc1ccc(N2CC(C)Cn3c2nc2c3c(=O)[nH]c(=O)n2C)cc1 (stereo not drawn),-4,6,6,0,0,34*
O=[N+]([O-])c1ccc(O)c(C=Nc2ccc3nc(-c4ccccc4)[nH]c3c2)c1,8,2,6,2,6,8
CCN(CC)c1ccc(-c2nn3c(-c4ccccc4OC)nnc3s2)cc1,-44,0,5,-3,1,25*
Cc1ccc(C2(C)NC(=O)N(CC(=O)NNC(=O)c3ccccc3)C2=O)cc1 (stereo not drawn),-3,-6,9,4,3,0
